Most compounds without a hit are left out; they make up all but 3% or so of the library.
TRb-SRC2 inh: disrupts binding of human TR beta to SRC2; AID 1469; P10828; TRbeta-SRC2 peptide binding, fluorescence polarization; receptor liganded with 1 µM T3; 0.065% of 280,000 active; Potency, µM (titrated, usually from 106 µM), without a hit: top-dose activity change, negative = inhibition, hits mostly inhibitors;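 further: plate controls were bound peptide for no effect and peptide without receptor for full effect; nearly all actives have a fitted effect of over 50% in size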
Target sequence (P10828 whole entry, looked up): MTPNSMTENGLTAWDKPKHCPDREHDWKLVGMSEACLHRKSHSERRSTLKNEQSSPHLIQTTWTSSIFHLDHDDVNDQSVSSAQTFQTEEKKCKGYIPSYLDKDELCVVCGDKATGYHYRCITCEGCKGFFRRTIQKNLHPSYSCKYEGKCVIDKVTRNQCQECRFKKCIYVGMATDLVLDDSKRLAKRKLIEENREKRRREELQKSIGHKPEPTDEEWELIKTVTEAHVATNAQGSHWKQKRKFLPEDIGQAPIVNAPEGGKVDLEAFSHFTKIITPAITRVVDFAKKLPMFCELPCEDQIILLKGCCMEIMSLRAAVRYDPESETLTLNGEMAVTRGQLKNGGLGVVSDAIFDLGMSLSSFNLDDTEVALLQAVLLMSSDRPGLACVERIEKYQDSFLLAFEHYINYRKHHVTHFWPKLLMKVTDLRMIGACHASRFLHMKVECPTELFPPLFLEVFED
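Human TRb LBD (0.6 uM) plus Texas Red-labeled SRC2 peptide (20 nM), 1uM T3, 5% DMSO, 5 hr at ambient temperature. Decreased polarization (555/632 nm) flags inhibition; data normalized to free and bound peptide controls.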
TexasRed fluor: alters Texas Red total fluorescence, flagging assay interference | TRb/SRC2 Texas Red total fluorescence interference | Potency, µM (series often up to 106 µM), without a hit: at the top dose fluorescence change, negative = quenching | 0.29% of 280,000 active | AID 1479; active means well fitted curve in either direction with a large enough effect; inconclusive means small, poorly fitted or top-dose-only effect
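Human TRb ligand-binding domain at 0.6 uM with 20 nM Texas Red SRC2 peptide in Tris buffer containing 1 uM T3 and 5% DMSO, incubated with compound 5 h at ambient temperature. Total fluorescence (555/632 nm) calculated as parallel + 2 × perpendicular.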
Tau fibril ThT: tau fibrillization inhibition (ThT binding); P10636; recombinant tau K18 P301L, heparin-induced fibrillization, ThT fluorescence; Potency, µM (highest dose often 57.4 µM), for inactives: top-dose activity, negative = inhibition, hits mostly inhibitors; 2.1% of 270,000 active; AID 1460; further: nearly all actives have a fitted effect of over 55% in size
Target sequence (P10636 561-689 P618L limits assumed): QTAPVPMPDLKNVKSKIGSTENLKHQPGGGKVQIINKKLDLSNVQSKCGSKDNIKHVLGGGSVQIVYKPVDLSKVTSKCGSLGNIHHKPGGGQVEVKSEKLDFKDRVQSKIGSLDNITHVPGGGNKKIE
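Tau K18 P301L fragment (15 uM unlabeled plus 0.24 uM Alexa 594-labeled) in 100 mM sodium acetate pH 7 with compound, fibrillization induced by 20 uM heparin for 6 hr at 37 C. Thioflavin T (30 uM) added, fluorescence read after 1 hr (ex 450, em 510 nm).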
Tau fluor counter: counter-screen for tau fibril formation inhibitors; tau K18 P301L (four-repeat tau fragment) Alexa594 fluorescence, heparin fibrillization; Potency, µM (doses to about 57.7 µM), without a hit: at the highest dose activity change, negative = decrease; 0.93% of 280,000 active; further: nearly all actives have a fitted effect of over 55% in size
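Human K18 P301L tau (15 uM unlabeled plus 0.24 uM Alexa 594-labeled, final) in 100 mM sodium acetate pH 7 was mixed with compound and 20 uM heparin and incubated 6 hr at 37 C.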
Tau fibril FP: blocks human tau fibril formation measured by polarization | P10636 | K18 P301L tau heparin fibrillization, Alexa594 FP, 6 h | Potency, µM (highest dose often 57.7 µM), without a hit: top-dose activity, negative = inhibition, hits mostly inhibitors | 0.39% of 280,000 active | AID 1468; further: nearly all actives have a fitted effect of over 55% in size
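Steps: dispense K18 P301L tau (15 uM plus 0.24 uM Alexa 594 tracer, final) in pH 7 sodium acetate; add compound; add heparin (20 uM final); incubate 6 hr, 37 C; add ThT (30 uM final); after 1 hr ambient, read FP.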
* marks the source's active call; other numbers are inactive results; ! = not active in a repeat; [ ] = dose if it differs, or a comment. Unless noted, the call rests on the fitted dose curve; in most records, active means well fitted curve in the direction sought with a large enough effect; inconclusive means small, poorly fitted or top-dose-only effect, or another doubt; inactive means no such curve, though single readings can be large; an effect the other way counts as inactive or inconclusive. Unless noted, on the % scale 0 is the no-effect control and ±100 the full control effect; potency means the concentration at half of the fitted maximal effect.

Screening CCNc1nc(NCC)nc(SC)n1 returned TRb-SRC2 inh -10.1%[201 µM] and TexasRed fluor -15.2%[201 µM].
`N#C/C(=C\c1ccc(O)c(O)c1)C(N)=S` gave TRb-SRC2 inh 6.6%, TexasRed fluor -14.8%, Tau fibril ThT 2.24µM*, Tau fluor counter inconclusive and Tau fibril FP inconclusive.
Screening COc1cc2c(cc1OC)-c1c(O)c(OC)cc3c1[C@H](C2)N(C)CC3 returned TRb-SRC2 inh 39.8µM*, TexasRed fluor inconclusive, Tau fibril ThT 5.01µM*, Tau fluor counter inconclusive and Tau fibril FP 11.2µM*.
Clc1ccc([C@]2(Cn3cncn3)C[C@@H](Br)CO2)c(Cl)c1 was read as TRb-SRC2 inh -0.6%[201 µM] and TexasRed fluor -0.9%[201 µM].
Screening CCOC(=O)c1c(NC(=O)c2c(N)n(CCCOC)c3nc4ccccc4nc23)sc2c1CCCC2 returned TRb-SRC2 inh 5.4%, TexasRed fluor 0.6%, Tau fibril ThT inconclusive, Tau fluor counter inconclusive and Tau fibril FP 11.5%.
`CNC(=O)O/N=C/C(C)(C)S(C)(=O)=O` gave TRb-SRC2 inh 1.2%[201 µM] and TexasRed fluor 2.5%[201 µM].
Screening COc1cc2c(cc1OC)-c1c(OC)c(OC)cc3c1C(C2)N(C)CC3 (stereo unspecified) returned TRb-SRC2 inh -19.0%, TexasRed fluor 1.3%, Tau fibril ThT inconclusive, Tau fluor counter -19.3% and Tau fibril FP 4.2%.
Screening COC(=O)C(C)Oc1ccc(Oc2ccc(Cl)cc2Cl)cc1 (stereo unspecified) returned TRb-SRC2 inh 2.9%[201 µM] and TexasRed fluor 1.8%[201 µM].
CN1CC[C@@]2(C)c3cc(O)ccc3N(C)C12 (stereo partly specified) was read as TRb-SRC2 inh inconclusive, TexasRed fluor -9.1%, Tau fibril ThT 7.08µM*, Tau fluor counter inconclusive and Tau fibril FP 8.91µM*.
CCOP(=O)(O)C(N)=O was read as TRb-SRC2 inh -8.7%[201 µM] and TexasRed fluor -26.3%[201 µM].
CCOP(=O)(OCC)SCSP(=S)(OCC)OCC was read as TRb-SRC2 inh -0.4%[201 µM] and TexasRed fluor -2.0%[201 µM].
CCOc1ccc2nc(N=Nc3c(O)[nH]c(=S)[nH]c3=O)sc2c1 was read as TRb-SRC2 inh -2.0%, TexasRed fluor -7.1%, Tau fibril ThT 2.24µM*, Tau fluor counter inconclusive and Tau fibril FP -1.1%.
For CC(C)(O)C1O[C@H]2CC[C@@]3(C)[C@@](O)(CC[C@H]4Cc5c([nH]c6ccccc56)[C@@]43C)C2=CC1=O (stereo partly specified) the results were TRb-SRC2 inh -3.5%, TexasRed fluor -0.8%, Tau fibril ThT inconclusive, Tau fluor counter 15.8µM*[quencher] and Tau fibril FP inconclusive.
Screening Cc1ccc(N2C(=O)NC(=O)/C(=C/c3cnc(-c4ccccc4)nc3)C2=O)cc1C returned TRb-SRC2 inh -4.6%, TexasRed fluor 4.2%, Tau fibril ThT 15.8µM*, Tau fluor counter -23.0% and Tau fibril FP inconclusive.
`Nc1ccc2c(c1)Cc1cc([N+](=O)[O-])ccc1-2` gave TRb-SRC2 inh 2.5%, TexasRed fluor -3.0%, Tau fibril ThT 3.16µM*, Tau fluor counter inconclusive and Tau fibril FP 6.6%.
`CC(C)C1C(=O)N2CCCC2[C@]2(O)O[C@@](NC(=O)[C@@H]3C=C4c5cccc6[nH]cc(c56)C[C@H]4N(C)C3)(C(C)C)C(=O)N12` (stereo partly specified) gave TRb-SRC2 inh 2.1%, TexasRed fluor 19.3%, Tau fibril ThT 20µM*, Tau fluor counter inconclusive and Tau fibril FP inconclusive.
For Clc1cccc(N2CCNCC2)c1 the results were TRb-SRC2 inh 8.91µM*!, TexasRed fluor 28.2µM*![fluorescent], Tau fibril ThT -4.8%, Tau fluor counter -0.8% and Tau fibril FP 1.1%.
For CCOC(=O)C1CCCN(c2ccc([N+](=O)[O-])c3nonc23)C1 (stereo unspecified) the results were TRb-SRC2 inh inconclusive, TexasRed fluor 50.1µM*[fluorescent], Tau fibril ThT inconclusive, Tau fluor counter -6.8% and Tau fibril FP inconclusive.
`O=[N+]([O-])c1ccc(N2CCCC2)c2ccncc12` gave TRb-SRC2 inh 11.1%, TexasRed fluor -2.4%, Tau fibril ThT 12.6µM*, Tau fluor counter -10.2% and Tau fibril FP 0.2%.
`O=C(OCC(=O)c1ccc([N+](=O)[O-])cc1)/C(=C\c1ccc(Cl)cc1)NC(=O)c1ccccc1` gave TRb-SRC2 inh -5.4%, TexasRed fluor -4.7%, Tau fibril ThT 12.6µM*, Tau fluor counter inconclusive and Tau fibril FP -7.8%.
`CCN(CC)c1ccc(/C=C2\C(=O)NC(=S)N(C)C2=O)o1` gave TRb-SRC2 inh -5.4%, TexasRed fluor -0.9%, Tau fibril ThT 14.1µM*, Tau fluor counter -9.9% and Tau fibril FP 6.2%.
Screening CC(COc1ccc(Oc2ccccc2)cc1)Oc1ccccn1 (stereo unspecified) returned TRb-SRC2 inh -2.2%[201 µM] and TexasRed fluor 0.1%[201 µM].
Screening CCSCCSP(=O)(OC)OC returned TRb-SRC2 inh 0.3%[201 µM] and TexasRed fluor -0.5%[201 µM].
`c1ccc2c(c1)Nc1ccccc1S2` gave TRb-SRC2 inh 5.9%[201 µM], TexasRed fluor -6.8%[201 µM], Tau fibril ThT inconclusive, Tau fluor counter 15.8µM*[quencher] and Tau fibril FP 7.2%.
For Cc1cccc(N2C(=O)NC(=O)/C(=C\c3cnc(-c4ccccc4)nc3)C2=O)c1 the results were TRb-SRC2 inh -29.8%[53 µM], TexasRed fluor 1.26µM*[quencher], Tau fibril ThT 5.4%, Tau fluor counter 1.8% and Tau fibril FP 4.3%.
CCOP(=S)(OCC)Oc1cnc2ccccc2n1 was read as TRb-SRC2 inh 4.3%[201 µM] and TexasRed fluor 1.8%[201 µM].

Screening results (PubChem BioAssay)
